Experimental findings from PubChem BioAssay (NCI) are described below.

About 83,000 compounds went through this panel and 20% of them were active in at least one assay; those are over-represented in the sample as a whole.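 Growth was measured after 48 h exposure to one concentration of compound in 96-well plates. Values under 10 count as active.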 A number with no mark means an inactive call. Active and inactive are the calls of the source.

Among the test systems are RPMI-8226 leukemia; OVCAR-8 ovarian; OVCAR-5 ovarian; OVCAR-4 ovarian; OVCAR-3 ovarian; HS 578T breast; NCI/ADR-RES ovarian; T-47D breast; SK-OV-3 ovarian; IGROV1 ovarian.
Assay in all cases: NCI-60 one-dose screen, 48 h (100 = growth as untreated, 0 = no growth, -100 = all killed)
Holding throughout (conditions): 10 µM unless noted

Regarding `CCCCN1CCN(c2ccc3nc(-c4ccc5nc(-c6ccc(OC)c(OC)c6)[nH]c5c4)[nH]c3c2)CC1`, the growth in the assay on RPMI-8226 leukemia is -19% (active); in the assay with OVCAR-8 ovarian, 3.24% (active); with OVCAR-5 ovarian, 13.7%; in the assay on OVCAR-4 ovarian, -46.1% (active); with OVCAR-3 ovarian, -46.8% (active); in the assay with HS 578T breast, -18.7% (active). Besides, the results for the growth with NCI/ADR-RES ovarian and in the assay with T-47D breast were 91% and 17.6%, respectively.
`C=C1C(=O)O[C@H]2[C@H]1CC/C(COC(=O)/C=C\C(=O)O)=C\CC[C@@]1(C)O[C@@H]21`: the growth is 114% in the assay with RPMI-8226 leukemia; 101% with OVCAR-8 ovarian; 93.8% with OVCAR-5 ovarian; 113% in the assay on OVCAR-4 ovarian; 103% in the assay with HS 578T breast; 101% in the assay on NCI/ADR-RES ovarian. In addition, the growth in the assay with T-47D breast is 100%.
As to `COc1ccc(-c2nsc3c2NC(=O)CC3c2ccc3c(c2)OCCO3)cc1` (configuration not stated), the growth is 31.5% in the assay with RPMI-8226 leukemia; 35.3% with OVCAR-8 ovarian; 37.5% with OVCAR-5 ovarian; 3.12% (active) with SK-OV-3 ovarian; 49% in the assay with IGROV1 ovarian; -38.6% (active) with OVCAR-3 ovarian. Moreover, the growth in the assay on HS 578T breast was 28.4%; in the assay with NCI/ADR-RES ovarian, 21%; in the assay with T-47D breast, 50.2%.
For the molecule `CC(=O)Nc1nc2c(s1)CCc1c-2cn(S(=O)(=O)c2ccccc2)c1-c1ccccc1`, the growth was 57.7% with RPMI-8226 leukemia; 79.7% in the assay with OVCAR-8 ovarian; 97.4% in the assay with OVCAR-5 ovarian; 101% in the assay on SK-OV-3 ovarian; 97.2% with IGROV1 ovarian; 80.5% in the assay on OVCAR-3 ovarian. Also, the growth in the assay on HS 578T breast was 91.3%; with NCI/ADR-RES ovarian, 49.7%; in the assay with T-47D breast it was 49.3%.
As for `O=c1nc2sc3nc4ccccc4cc3cc-2s1`, the growth with RPMI-8226 leukemia is 128%; with OVCAR-8 ovarian, 112%; in the assay on OVCAR-5 ovarian it was 120%; with SK-OV-3 ovarian, 108%; in the assay on IGROV1 ovarian it was 127%; in the assay with OVCAR-3 ovarian, 140%. Moreover, the growth was 103% in the assay on NCI/ADR-RES ovarian and 119% in the assay with T-47D breast.
Consider `CCOC(=O)c1ccc2[nH]c(-c3ccccc3)cc(=O)c2c1`, for which the growth in the assay with RPMI-8226 leukemia was 88.2%; in the assay with OVCAR-8 ovarian, 97.6%; with OVCAR-5 ovarian, 101%; in the assay on SK-OV-3 ovarian it was 112%; in the assay with IGROV1 ovarian it was 92.5%; with OVCAR-3 ovarian, 106%. Moreover, the results for the growth with HS 578T breast, with NCI/ADR-RES ovarian and in the assay with T-47D breast were 104%, 102% and 105%, respectively.
With `O=C(Nc1ccccc1O)c1ccc(Oc2cccc(C(=O)Nc3ccccc3O)c2)cc1`, the growth was 8.97% (active) with RPMI-8226 leukemia; 16.7% with OVCAR-8 ovarian; 50.7% in the assay with OVCAR-5 ovarian; 26.6% with SK-OV-3 ovarian; 18.6% in the assay with IGROV1 ovarian; 27.3% in the assay with OVCAR-3 ovarian. Moreover, the values for the growth in the assay with NCI/ADR-RES ovarian and with T-47D breast were 5.02% (active) and 26.1%, respectively.
Take `O=C(Nc1ccc(I)cc1F)c1cc(Cl)ccc1O`: the growth was -29.3% (active) with RPMI-8226 leukemia; 10.1% in the assay on OVCAR-8 ovarian; 26.1% in the assay with OVCAR-5 ovarian; 4.21% (active) in the assay on SK-OV-3 ovarian; 16.2% in the assay on IGROV1 ovarian; 4.4% (active) in the assay with OVCAR-3 ovarian. For the same molecule, the growth is 5.53% (active) with HS 578T breast, 9.54% (active) in the assay on NCI/ADR-RES ovarian and -4.67% (active) in the assay on T-47D breast.
On to `O=C(Nc1ccccc1O)c1ccc(-c2ccc(Cl)cc2Cl)o1`, for which the growth in the assay on RPMI-8226 leukemia is 74.1%; with OVCAR-8 ovarian, 94.3%; in the assay with OVCAR-5 ovarian, 99.2%; with SK-OV-3 ovarian, 94.5%; with IGROV1 ovarian, 88.3%; in the assay on OVCAR-3 ovarian it was 85.6%. The growth was 90.3% in the assay on NCI/ADR-RES ovarian and 77.2% in the assay on T-47D breast.
`CCOc1cc(Cl)c(C(C)NC(=O)c2cccc(OC)c2)cc1OCC` (configuration not stated): the growth in the assay with RPMI-8226 leukemia is -6.93% (active); in the assay on OVCAR-8 ovarian, -19.9% (active); with OVCAR-5 ovarian, 30.2%; with SK-OV-3 ovarian, 35.4%; with IGROV1 ovarian, 28.2%; in the assay on OVCAR-3 ovarian, -82.5% (active). For the same molecule, the growth was 18% in the assay on HS 578T breast, 1.86% (active) in the assay with NCI/ADR-RES ovarian and 13.5% in the assay with T-47D breast.
Consider `CCCCc1ccc(NS(=O)(=O)c2cc3c4c(c2)CCN4C(=O)CC3)cc1`, for which the growth in the assay on RPMI-8226 leukemia was 21.9%; in the assay on OVCAR-8 ovarian it was 15.9%; in the assay with OVCAR-5 ovarian, 52.5%; in the assay with SK-OV-3 ovarian, 30.8%; in the assay on IGROV1 ovarian it was 11.3%; with OVCAR-3 ovarian, 32.2%. For the same molecule, the growth with HS 578T breast is 47.8%; with NCI/ADR-RES ovarian, 7.47% (active); with T-47D breast it was 25.4%.
As to `FC(F)(F)c1cccc(CNC2CCN(CCc3ccccc3)CC2)c1`, the growth in the assay with RPMI-8226 leukemia is -10.3% (active); in the assay on OVCAR-8 ovarian, 79.5%; with OVCAR-5 ovarian, 84.6%; in the assay with SK-OV-3 ovarian, 81.2%; in the assay with IGROV1 ovarian, 61.9%; with OVCAR-3 ovarian, 64.7%. Further, the growth in the assay on NCI/ADR-RES ovarian is 65.2%; in the assay on T-47D breast it was 86.7%.
As to `O=C(Nc1ccc(Cl)cc1)N1CCN(c2ccc3nncn3n2)CC1`, the growth in the assay with RPMI-8226 leukemia is -20.9% (active); in the assay with OVCAR-8 ovarian it was 30.5%; in the assay with OVCAR-5 ovarian, 87.2%; in the assay with SK-OV-3 ovarian, -3.29% (active); in the assay on IGROV1 ovarian, 72.3%; in the assay on OVCAR-3 ovarian, -7.82% (active). The results for the growth in the assay on HS 578T breast, in the assay with NCI/ADR-RES ovarian and in the assay on T-47D breast were -40.7% (active), 63.2% and -54.9% (active), respectively.
Take `C=C(C)CCC(C)N1CCC(N2CCC(C(=O)NCCc3ccccc3)CC2)CC1` (configuration not stated): the growth is 4.75% (active) in the assay on RPMI-8226 leukemia; 75.6% in the assay on OVCAR-8 ovarian; 92.2% with OVCAR-5 ovarian; 52.9% in the assay on SK-OV-3 ovarian; 69.5% in the assay with IGROV1 ovarian; 56.6% in the assay with HS 578T breast. For the same molecule, the figures for the growth with NCI/ADR-RES ovarian and with T-47D breast were 59.9% and 60.9%, respectively.
For `CCN1CCN(c2cc(C)c3cc(NC(=O)c4ccc(OC)c(OC)c4)ccc3n2)CC1`, the growth was 16.7% in the assay with RPMI-8226 leukemia; 58.9% in the assay with OVCAR-8 ovarian; 88.7% in the assay on OVCAR-5 ovarian; 39.8% in the assay on SK-OV-3 ovarian; 36.6% in the assay on IGROV1 ovarian; 12.5% in the assay on OVCAR-3 ovarian. Further, the results for the growth in the assay with HS 578T breast, in the assay on NCI/ADR-RES ovarian and with T-47D breast were 32.6%, 28.1% and 58.4%, respectively.
